In general, AC50 refers to the concentration giving half of the maximal activity seen.

Records with an inconclusive call do not appear. Calls of active or inactive are those of the source. Rule for the calls, unless noted: active = hit-call score of the fitted dose curve at least 0.9, where 1 is the maximum; inactive = score below 0.9.

Experiment [1] in a line: BSK_BT_PBMCCytotoxicity: PBMC Cytotoxicity Assessment in the BioMAP Diversity Plus: BT Assay (AID 2284225).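 Note: PBMC viability measured by Alamar Blue dye reduction fluorescence.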 The note with it: primary human B cells with PBMC. An outline of the steps:
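Primary human co-culture of B cells and PBMC, pre-dosed 1 h then activated with SEB and TSST-1. Cytotoxicity is taken from Alamar Blue dye reduction, added for 6 h at the end of a 90 h incubation.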

Read-out in experiment [2]: Secreted IgG (sIgG), gene 3500
In words: BSK_BT_sIgG: BioMAP Diversity Plus: BT Assay for Secreted IgG (sIgG) Biomarker Activity (AID 2284226). The note with it: primary human B cells with PBMC. An outline of the steps: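 In this multiplexed co-culture system, ELISA quantifies sIgG 24 h post-treatment. Endpoint analysis uses positive fitting direction, DMSO negative control.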

Experiment [3] in a line: BSK_BT_Bcell_Proliferation: Viability Assessment in the BioMAP Diversity Plus: BT Assay for B cell Proliferation (AID 2284227). The following applies: primary human B cells with PBMC. An outline of the steps: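 Human B cells co-cultured with PBMC were dosed with test chemicals and relative cell number was quantified by SRB staining at 72 h. Cells were fixed in 10% TCA, stained with 0.1% SRB and read at 560 nm. Activity was fitted in the positive direction against DMSO.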

The nature of experiment [4]: CCTE_Mundy_HCI_Cortical_Synap_Neur_Matur_SynapseCount: CCTE's Synaptogenesis and Neurite Maturation Assay in rat cortical cells for Synapse Count, Mundy Lab (AID 2284218). An outline of the steps:
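Endpoint: synapses/neuron by HCI (synaptophysin puncta on MAP2-labelled neurites, Hoechst nuclei). Rat primary cortical cells, AraC DIV 5, dosed DIV 7, fixed DIV 12; DMSO negative control.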

A short description of experiment [5]: CCTE_Mundy_HCI_Cortical_Synap_Neur_Matur_NeuriteCount: CCTE's Synaptogenesis and Neurite Maturation Assay in rat cortical cells for Neurite Count, Mundy Lab (AID 2284222).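 For outcome: exposure from day 7 to day 12 in vitro with readout at day 12.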 An outline of the steps:
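Rat primary cortical cells; AraC added at DIV 5, chemicals dosed with media change at DIV 7 through DIV 12. MAP2/synaptophysin/Hoechst immunostaining, high-content imaging of neurite number; fitted relative to DMSO.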

Experiment [6] is described as follows: CCTE_Mundy_HCI_Cortical_Synap_Neur_Matur_CellBodySpotCount: CCTE's Synaptogenesis and Neurite Maturation Assay in rat cortical cells for Cell Body Spot Count, Mundy Lab (AID 2284223). An outline of the steps:
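Rat primary cortical cultures received AraC at DIV 5 to arrest glia, were dosed with chemical at DIV 7 with media change, and were fixed at DIV 12 (288.33 h). Synaptophysin puncta on MAP2-positive cell bodies per neuron were counted by high-content imaging versus DMSO.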

Experiment [7] can be described thus: CCTE_Mundy_HCI_hN2_NOG_NeuriteCount: CCTE's Neurite Outgrowth Assay in human hN2 cells for Neurite Count, Mundy Lab (AID 2284219; active = hit-call score of the fitted dose curve at least 0.9, where 1 is the maximum). An outline of the steps:
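In this morphology assay, hNP1-derived neurons received test chemical 2 h post-plating and were fixed two days later in warm paraformaldehyde/sucrose containing Hoechst 33342. Neurites, labelled by rabbit anti-βIII-tubulin (1:800) and Alexa Fluor-488 (1:500), were counted automatically.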

The nature of experiment [8]: CCTE_Mundy_HCI_hN2_NOG_NeuriteLength: CCTE's Neurite Outgrowth Assay in human hN2 cells for Neurite Length, Mundy Lab (AID 2284220; active = hit-call score of the fitted dose curve at least 0.9, where 1 is the maximum). An outline of the steps:
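Plate hNP1-derived neurons, then add chemical 2 h later as a 1/10 dilution. Stain with anti-βIII-tubulin then Alexa Fluor-488 secondary, and image automatically to measure neurite length.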

Experiment [9] is described as follows: CCTE_Mundy_HCI_hN2_NOG_NeuronCount: CCTE's Neurite Outgrowth Assay in human hN2 cells for Neuron Count, Mundy Lab (AID 2284221; active = hit-call score of the fitted dose curve at least 0.9, where 1 is the maximum). An outline of the steps:
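Read-out is the number of betaIII-tubulin-positive neurons imaged by automated high-content analysis, with DMSO as negative control.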

Experiment [10] is described as follows: TAMU_PeakParms_SingleDonor1434_Chronotropy: Texas A&M University (TAMU) 1.5-hr Human Induced Pluripotent Stem Cell (iPSC)-derived Cardiomyocytes Calcium (Ca+2) Flux Assay for Cardiotoxicity: Chronotropy (changes in peak frequency) (AID 2284217). The note with it: actives raise or lower the signal. An outline of the steps:
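iPSC-derived cardiomyocytes (single donor 1434) dosed at 0.2, 1, 10 and 100 uM in 0.5% DMSO for 1.5 h at 37C; Ca2+ dye fluorescence gave average beat frequency. Zero-beat points removed; bidirectional fit versus DMSO, POD as EC05.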

Regarding `COCC(C)N(C(=O)CCl)c1c(C)csc1C` (stereo not drawn), the outcome in experiment [1] and in [3] was inactive. Also, the AC50 in experiment [2] is 13.5 µM (active).

Take `CC1(C)C(C=C(Cl)Cl)C1C(=O)OC(C#N)c1cccc(Oc2ccccc2)c1` (stereo not drawn): the molecule was classed as inactive in [4], in [5] and in experiment [6].

As for `CO/N=C(/C1=NOCCO1)c1ccccc1Oc1ncnc(Oc2ccccc2Cl)c1F`, the AC50 in [4] is 2.75 µM (active); in experiment [5] it was 3.45 µM (active); in experiment [6], 3.26 µM (active).

In the case of `CC(C)(C)C(=O)C(Oc1ccc(Cl)cc1)n1cncn1` (stereo not drawn), the AC50 in experiment [4] was 6.09 µM (active); in [5], 12.8 µM (active). Also, in [6], the outcome was inactive.

On to `CS(=O)(=O)c1cc(C(F)(F)F)ccc1C(=O)c1cnoc1C1CC1`, for which the call in experiment [4], in [5] and in [6] was inactive.

As to `CCNC(=O)NC(=O)C(C#N)=NOC`, the AC50 in [4] is 0.0179 µM (active). Moreover, the result in experiment [5] and in experiment [6] was inactive.

For the molecule `N#CN=C1SCCN1Cc1ccc(Cl)nc1`, the result in experiment [4], in experiment [5] and in [6] was inactive.

Regarding `CCN(CC)c1nc(C)cc(OP(=S)(OC)OC)n1`, the molecule was called inactive in [4], in experiment [5] and in experiment [6]. Also, the AC50 in [7] was 72.4 µM (active); in [8], 60.7 µM (active); in [9] it was 50 µM (active).

For `O=C1C2CC=CCC2C(=O)N1SC(Cl)(Cl)Cl` (stereo not drawn), the result in [10] was inactive.

Regarding `C=C(C)CN(CC)c1c([N+](=O)[O-])cc(C(F)(F)F)cc1[N+](=O)[O-]`, the results for the AC50 in [4], in [5] and in [6] were 4.72 µM (active), 7.75 µM (active) and 5.33 µM (active), respectively.

On to `CCCCC(C#N)(Cn1cncn1)c1ccc(Cl)cc1` (stereo not drawn), for which, in experiment [10], the outcome was inactive.

In the case of `COC(=O)N(C(=O)N1CO[C@@]2(C(=O)OC)Cc3cc(Cl)ccc3C2=N1)c1ccc(OC(F)(F)F)cc1`, the outcome in [4], in experiment [5] and in experiment [6] was inactive.

On to `CCSC(=O)N1CCCCCC1`, for which the call in experiment [4], in experiment [5] and in [6] was inactive.
